# Compounds without any hit were thinned out: in the full panel of roughly 83,000, 20% have a hit.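 Negative percent growth values reflect cell death: -40 means 40% of the cells present at the start died, and -100 means all died.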 Values without a mark were called inactive. Activity calls are given as the source filed them. The calls were made as follows: active = growth percent below 10; inactive = the rest.
# What was measured:
# Experiment in all cases: NCI-60 one-dose screen, 48 h (100 = growth as untreated, 0 = no growth, -100 = all killed)
# Details in all cases: 10 µM unless noted
# [1] = tested on: DU-145 prostate
# [2] = tested on: K-562 leukemia
# [3] = tested on: MALME-3M melanoma
# [4] = tested on: MDA-MB-231 breast
# [5] = tested on: RXF 393 renal
# [6] = tested on: SF-268 CNS
# [7] = tested on: SF-295 CNS
# [8] = tested on: SF-539 CNS
# [9] = tested on: UACC-257 melanoma
# [10] = tested on: M14 melanoma
Structure (SMILES),growth [1],growth [2],growth [3],growth [4],growth [5],growth [6],growth [7],growth [8],growth [9],growth [10]
Cc1ccc(CNc2ccc(Cl)cc2NCc2ccc(C)c(O)c2)cc1O,23.4%,12.3%,-3.38% (active),-52.2% (active),21.2%,28.3%,74.2%,25.8%,46.2%,25.3%
CCO/C=N/C1=C(C#N)C(c2ccc(OC)cc2)c2sc3c(F)cccc3c2O1 (stereo not given),35.8%,15.1%,60%,34.6%,3.81% (active),44.2%,16.6%,-23.7% (active),71.6%,22.6%
COc1ccc(C(c2cc(OC)c(OC)c(OC)c2)N2CCN(c3ccccc3)CC2)cc1 (stereo not given),113%,41.6%,99.7%,92.3%,96.2%,95.8%,92.3%,94.4%,81.3%,76.3%
CC/C(=C(/c1ccc(Cl)cc1)c1ccc(OCCN2CCCC2)cc1)c1ccc(OC)cc1,86.3%,5% (active),79.8%,80.2%,67%,87.1%,66%,82.6%,74.8%,50.3%
CC1(C)CCC(S(=O)(=O)c2ccc3c(c2)/C(=N\O)c2cc(S(=O)(=O)N4CCC(O)(c5cccc(C(F)(F)F)c5)CC4)ccc2-3)CC1,-83.8% (active),-70.2% (active),-79% (active),-68.7% (active),-85.4% (active),-71.2% (active),-64.8% (active),-82.1% (active),-69.9% (active),-74.8% (active)
O=S(=O)(NCCNc1nccc(-c2c(-c3cccc(F)c3)nc3occn23)n1)c1ccc(Br)cc1,90.4%,69.1%,76.9%,82.3%,68.3%,90.7%,99.4%,92%,98.4%,79.8%
O=C1Nc2ccccc2[C@]12CC(c1ccccc1)=NN2,74.5%,21.8%,37.2%,53.4%,73.3%,47.5%,45.6%,28.4%,67.8%,25.8%
COc1ccc(/C=C2\COc3ccc(O)c(O)c3C2=O)cc1,19.4%,13.4%,-26.3% (active),-11.4% (active),2.29% (active),2.86% (active),48.5%,-36.9% (active),14.8%,8.06% (active)
O=C(Cn1c(-c2ccc([N+](=O)[O-])cc2)nc2ccccc21)NNC(=O)c1cccnc1,90.3%,63.4%,105%,92.4%,98.7%,89.2%,83.4%,88.9%,86.7%,91%
Oc1c(Cl)cc(Cl)cc1/C=N/Nc1nnc(N/N=C/c2cc(Cl)cc(Cl)c2O)c2ccccc12,21.8%,9.41% (active),10.4%,21.3%,-16.3% (active),6.61% (active),-1.51% (active),-17.7% (active),38.5%,5.83% (active)
CCc1ccc(Oc2cn[nH]c2-c2ccc(OCCc3ccc(F)cc3)cc2O)cc1,90.5%,100%,95.1%,85%,111%,88.9%,99.2%,106%,93.3%,83.1%
CCOC(=O)c1cc(C(=O)c2cc(OC)c(OC)c(OC)c2)n2ccc(-c3ccncc3)cc12,103%,98.7%,87.5%,70.2%,95.3%,96.4%,113%,93.9%,80.8%,101%
Cc1ccc(-c2nc(/C=C3/C(=O)Nc4ccccc43)c3ccccn23)cc1,-16.3% (active),81.5%,116%,85.2%,38.2%,88%,91.9%,94.8%,102%,92.3%
Cc1ccc(C2=Nc3c(N)ncnc3NC(c3ccc4c(c3)OCO4)C2)cc1 (stereo not given),98%,14.8%,51.8%,61.3%,59.4%,72.9%,40.8%,67.7%,96.2%,39%
CC[C@@H](C(=O)[C@@H](C)[C@@H](O)[C@H](C)[C@@H]1O[C@@H]([C@@H](CC)C(=O)NCCc2ccc(F)cc2)CC[C@@H]1C)C1O[C@]2(C=CC(=O)[C@]3(CC[C@@](C)([C@H]4CC[C@](O)(CC)[C@H](C)O4)O3)O2)[C@H](C)C[C@@H]1C (stereo not given in full),50.5%,17%,36%,13.8%,42.7%,24.2%,18.4%,47.7%,43.5%,25.4%
COc1ccc(NC(=O)c2sc3nc(C)c(C(=O)/C=C/c4cccc(OC)c4)cc3c2N)cc1,21.9%,12.7%,94.1%,53.2%,-11.4% (active),34.4%,26.9%,71.2%,87.9%,70.3%
COc1ccc(C(=S)N2CCN(c3ccccc3Cl)CC2)cc1OC,111%,106%,90.8%,102%,111%,99.4%,91.7%,99.4%,104%,92.8%
C#CCOc1cccc(Nc2ncnc3c(NC(=O)C=C)cccc23)c1,-1.57% (active),5% (active),31.3%,26.3%,-3.19% (active),20.7%,53.6%,5.67% (active),33%,19.9%
COc1ccc(/C=C2\C(=O)N=C3N2NC(c2cc(Br)ccc2O)C=C(C)N3c2ccccc2)cc1 (stereo not given),104%,97.3%,92.2%,92.8%,97.7%,100%,101%,99.9%,96.7%,98.8%
CCOC(=O)CSc1ncnc2c1c(-c1ccccc1)c(-c1ccccc1)n2-c1ccc(C)cc1,74.4%,38%,62.1%,85.7%,105%,86.2%,76.2%,86.2%,51.9%,75.6%
CS(=O)(=O)Nc1cc(-c2ccc3ncnc(Nc4ccc5c(cnn5Cc5ccccn5)c4)c3c2)cnc1Cl,90%,92.1%,39.5%,71.5%,72.8%,51.5%,91.5%,69.9%,88.1%,75.5%
CC(=O)n1nc(C(=O)OC(C)C)c2cc(C)c(C)cc21,105%,91.1%,95%,102%,118%,102%,89.8%,107%,92.3%,93.7%
Brc1ccc2[nH]cc(-c3nonc3-c3c[nH]c4ccccc34)c2c1,44.6%,10.4%,56.8%,11.6%,77.6%,44.9%,33.3%,59.9%,56.9%,24.7%
N#CC1C=CN(CC(N)=O)c2ccc3cccnc3c21 (stereo not given),108%,94.7%,97.5%,95.5%,114%,105%,103%,99.1%,89%,97.7%
Nc1c(C(=O)Nc2ccccc2Cl)sc2nc3c(cc12)C(O)CCC3 (stereo not given),14.4%,10.9%,76.2%,58.2%,19.6%,65.6%,22.8%,3.94% (active),56.8%,19.9%
Cn1ccc2c3c(ccc21)CC3=O,120%,111%,121%,103%,115%,110%,112%,126%,114%,107%

Structure (SMILES),growth [1],growth [2],growth [3],growth [4],growth [5],growth [6],growth [7],growth [8],growth [9],growth [10]
COc1ccc(/C=C2\COc3ccc(O)cc3C2=O)c(OC)c1OC,46.2%,17.7%,78.2%,82.9%,111%,93.4%,98.3%,81.6%,97.2%,86%
CC1=Nc2cnc(Nc3ccc(OCCN4CCCCC4)cc3)nc2Nc2ccccc21,57.8%,24.1%,58.4%,60.6%,33.6%,64.9%,76.5%,69.6%,87.6%,50.6%
O=C1/C(=C/c2cccs2)SC(=S)N1CCCN1CCOCC1,92%,85.4%,84.3%,82.7%,99.6%,102%,102%,92.7%,93.9%,93.4%
C[C@]12CC[C@@H]3c4ccc(O)c([N+](=O)[O-])c4CC[C@H]3[C@@H]1CCC2=O,117%,96.7%,98.5%,91.4%,97%,66.7%,98.7%,98.2%,106%,102%
O=C(CCC(=O)N/N=C/c1ccccc1O)N/N=C/c1ccccc1O,48.4%,40.4%,62.5%,49%,58.9%,33.2%,89.6%,30%,76%,36.4%
COc1cc(-c2cc(-c3cccs3)c(C#N)c(N3CCOCC3)n2)cc(OC)c1OC,98.7%,10.9%,116%,65.4%,40.6%,113%,62%,58.9%,20.7%,44.6%
CCCCCCNC(=O)Oc1ccc(/C(=C(/C)Cc2ccc(OC)cc2)c2ccc(OCCCN(C)C)cc2)cc1,48.9%,-51.8% (active),-51.2% (active),32.6%,31.2%,60.8%,10.5%,40.7%,-6.6% (active),-63.9% (active)
CC(C)(C)n1cc(-c2ccnc(NCCNS(=O)(=O)c3cccc(F)c3)c2)c(-c2ccccc2)n1,96.1%,44.2%,107%,87%,96.8%,97.7%,76.8%,88.1%,98.9%,94.8%
O=C(Cn1c(=O)sc2ccccc21)NNS(=O)(=O)c1ccccc1[N+](=O)[O-],105%,98.9%,99.9%,104%,119%,97%,103%,99%,99.7%,99.4%
CCOC(=O)c1c(NC(=O)c2ccc(C(C)C)cc2)sc2c(CN(C)C)c(O)ccc12,78.2%,-31.3% (active),-45.5% (active),58.4%,44.2%,91.4%,4.37% (active),75%,67.3%,-64% (active)
CCOC(=O)CNP(=O)(OC[C@@H](Cc1ccccc1)NC(=O)c1cc2ccccc2s1)Oc1ccccc1 (stereo not given in full),88.8%,19.4%,69.3%,77%,84.4%,85.6%,88.5%,78.9%,81.2%,59.6%
O=C(O)/C(=C\c1ccc(Cl)cc1)c1ccc(Cl)cc1,107%,43.8%,81.5%,92.9%,78.8%,96.5%,118%,95.2%,85.8%,95.8%
O=C1c2ccc3c4ccc5c6c(ccc(c7ccc(c2c37)C(=O)N1CCC[P+](c1ccccc1)(c1ccccc1)c1ccccc1)c64)C(=O)N(CCC[P+](c1ccccc1)(c1ccccc1)c1ccccc1)C5=O,40.8%,16.4%,-27.8% (active),59.6%,95%,57.6%,42.5%,47.4%,21.5%,18.8%
COc1cccc(NC(=O)Cn2cc(CN3CCN(c4ccnc5cc(Cl)ccc45)CC3)nn2)c1,104%,67.4%,95.6%,73.9%,95%,84.7%,87.5%,87.7%,102%,104%
Cc1c(-c2nc3ccc(F)cc3c(=O)[nH]2)c2ccccc2n1C,53.6%,15%,48.4%,57.8%,14.3%,54.1%,15.1%,23.8%,55%,18.2%
COc1ccccc1Nc1nc2c(s1)C1=CC[C@H]3[C@@H]4CC[C@H]([C@H](C)CCCC(C)C)[C@@]4(C)CC[C@@H]3[C@@]1(C)CC2,103%,102%,101%,103%,117%,102%,108%,104%,110%,101%
O=CC1(C2(C=O)c3ccccc3-c3ccccc32)c2ccccc2-c2ccccc21,-63.3% (active),-13.6% (active),-71.8% (active),-12.5% (active),-61.4% (active),-46.9% (active),-59.8% (active),-64.5% (active),-76.1% (active),-67.1% (active)
N#CC1CCc2c(c(-c3cn[nH]c3C(F)(F)F)nc3c(F)cc4[nH]ncc4c23)C1 (stereo not given),48.2%,36.3%,18.1%,20.3%,21.7%,23.1%,73.8%,20.4%,48.6%,18.9%
C=C(C)[C@@H]1CC[C@]2(C(=O)NCCNCCN)CC[C@]3(C)[C@H](CC[C@@H]4[C@@]5(C)C/C(=C/c6ccncc6)C(=O)C(C)(C)[C@@H]5CC[C@]43C)[C@@H]12,106%,86.4%,106%,96.7%,103%,88.5%,100%,95.1%,105%,89.8%
N#CC1=C(N)Oc2c(sc3c(F)cccc23)C1c1ccc(F)cc1 (stereo not given),16.6%,11.1%,56.3%,39.6%,-16.5% (active),54.4%,14.6%,-14.3% (active),60.5%,0.877% (active)
CN1CCN(Cc2ccc(NC(=O)c3cncc(C#Cc4cnc(N)c5ccccc45)c3)cc2C(F)(F)F)CC1,-97.6% (active),-13.3% (active),-88.6% (active),-86.2% (active),-96.2% (active),-61.1% (active),-87.4% (active),-97.8% (active),-90.1% (active),-79.3% (active)
O=C1/C(=C\c2cn(-c3ccccc3)nc2-c2ccc(-c3cccs3)cc2)CCc2ccccc21,85.8%,17.6%,65.4%,67.5%,58.1%,70.5%,54.8%,72%,83.3%,39.1%
N#Cc1c(N)nnn1Cc1cc(=O)oc2c1ccc1ccccc12,105%,93.6%,103%,86.7%,104%,98%,109%,113%,97.7%,101%
CN(C)CCNc1nc2c3cc(Cl)ccc3nn2c2ccccc12,54.3%,46.5%,42%,46.8%,4.75% (active),45.7%,26.9%,36.8%,52.5%,62.1%
COc1cc(-c2nc(SCC(C)C)nc(Nc3cccc4ccccc34)c2C#N)cc(OC)c1OC,94.4%,57%,87.7%,57.1%,119%,92.6%,101%,101%,106%,103%
CN(C)Cc1ccc(NC(=O)c2cncc(C#Cc3cnc(N)c4ncccc34)c2)cc1F,86.8%,-4.46% (active),65.6%,-73.1% (active),40.1%,94%,95.9%,95.4%,88.7%,-84.5% (active)
